The text below walks through data of PMC4552634, “A New Set of Chemical Starting Points with Plasmodium falciparum Transmission-Blocking Potential for Antimalarial Drug Discovery” (PLoS ONE, 2015).

This test concerns P. falciparum stage V gametocytes. The arrangement: BacTiter-Glo ATP luminescence viability of purified stage V gametocytes in 384-well plates, per cent inhibition versus DMSO. To be noted: 48 h, 5 µM, inhibitor.

SMILES strings stand for the structures. Like-named read-outs stand apart in the source and are kept apart here. The whole screen tested about 13,000 compounds, of which about 3,200 (25%) showed an effect of 50% or more. This is one part of the list.

Usually % Inhibition stands for the relative decrease from the control value, in per cent.

On to `CCCCCCNC(=O)C1Cc2c([nH]c3cc(Cl)ccc23)C2(CCN(CCC)CC2)N1` (stereo not drawn) [TCMDC-141297], for which the “% Inhibition” value worked out at -77.49%.
As for `Cc1cc(N2CC=CCC2)nc(/N=C(\N)Nc2ccc(Cl)cc2)n1` [TCMDC-131240], the “% Inhibition” value is 30.94%.
The same measure, in the same setting: the value for `COc1cc2ncnc(Nc3ccc(OCc4ccccc4Br)c(OC)c3)c2cc1OC` [TCMDC-131915] was -3.642%; that for `O=C(NCC1CCC(C(=O)NC2CCCc3ccccc32)CC1)c1ccc(O)c(-c2cccc([N+](=O)[O-])c2)c1` (stereo not drawn) [TCMDC-140882] was 10.62%.
The same measure, in the same setting: the value for `Cc1ccc(-n2c(=O)c3cccnc3n2CC(=O)Nc2cccc(C)c2C)cc1` [TCMDC-125161] was 23.17%; that for `O=C(c1ccccc1)N(Cc1ccccc1-c1ccc(CNCCc2ccccc2)cc1)C1CCN(Cc2ccccc2)CC1` [TCMDC-140531] was 62.45%.
Same read-out and setting: the figure for `COc1cc(C(=O)NC2CCc3ccccc32)cc(Cl)c1OC` (stereo not drawn) [TCMDC-124601] is 17.65%; for `Cc1cc(N[C@@H](CC(C)C)C(=O)NCCc2ccccc2)nc(NCC2CCCCC2)n1` [TCMDC-134920] it is -75.82%.
With `COc1ccc(C(=O)O)cc1OCc1ccccc1` [TCMDC-125534], the “% Inhibition” value is recorded as 4.056%.
Still for that read-out and setting: the figure for `COc1ccc(Cn2c(SCc3ccc(C)cc3)nc3cc(OC)c(OC)cc3c2=N)cc1Cl` [TCMDC-125587] is 96.33%.
Still for that read-out and setting: the value for `CN(c1ccccc1)S(=O)(=O)c1cccc(NC(=O)c2ccc(-n3ccnc3)c([N+](=O)[O-])c2)c1` [TCMDC-125320] was 19.17%; that for `Cc1cccc2nc(-c3ccc(-c4cccc(NC(=O)Nc5ccc(Cl)cc5)c4)s3)[nH]c12` [TCMDC-133175] was 74.56%; that for `CN1CCN(c2cc3c(cc2Br)CCN3C(=O)Nc2ccc(-c3cnc4ccccc4c3)cc2)CC1` [TCMDC-139280] was 14.3%.
Same read-out and setting: the figure for `CCCCc1ccc(-c2c(N)nc(N)nc2CC)cc1` [TCMDC-138064] is -26.34%; for `O=C(Cn1c(CCc2cccc(F)c2F)cc(=O)c2ccccc21)N(Cc1ccc(-c2ccc(C(F)(F)F)cc2)cc1)C1CCN(CCN2CCOCC2)CC1` [TCMDC-136026] it is 47.65%; for `Cn1nccc1C(=O)NCCNCc1ccc(-c2cccc(-c3nc4cc(C(F)(F)F)ccc4[nH]3)c2)cc1.O=C(O)C(F)(F)F` [TCMDC-133006] it is -36.49%.
`CC1(C)N=C(N)N=C(N)N1c1ccc([N+](=O)[O-])cc1` [TCMDC-124128]: the “% Inhibition” value is on record as 35.22%.
For the molecule `CN(C)Cc1c(O)ccc2[nH]c(-c3ccc(OC(F)(F)F)cc3)nc12` [TCMDC-136529], the “% Inhibition” value is -83.05%.
Same read-out and setting: the value for `CC(C)N1CCN(C(CN2CCN(CCCOc3ccc(-c4ccccc4)cc3)CC2)c2ccc(F)cc2)CC1` (stereo not drawn) [TCMDC-135497] was 69.79%; that for `COc1ccc2nccc(N3CCC(CCNCc4cc5c(cn4)OCCO5)CC3)c2c1.Cl` [TCMDC-133537] was 9.41%; that for `O=C1CCCN1CCCNCc1cccc(-c2cccc(-c3nc4ccc(F)cc4[nH]3)c2)c1` [TCMDC-132765] was -41.49%.
With `Cc1ccc(NC(=O)c2ccc(N3CCC(c4ccccc4C)CC3)nc2)cc1` [TCMDC-134594], the “% Inhibition” value is recorded as 8.038%.
Same read-out and setting: the value for `CCN(CC)CCN(Cc1ccc(-c2ccc(C(F)(F)F)cc2)cc1)C(=O)Cn1c(/C=C/c2ccco2)nc(=O)c2ccccc21` [TCMDC-140939] was 82.58%.
On the same count and under the same terms, the value for `CCCCCCN=C(N)c1ccc2nc(-c3ccc(O)cc3)[nH]c2c1` [TCMDC-137218] was 15.89%; that for `NCC1CCCN1Cc1ccc(-c2ccc(-c3nc4ccc(F)cc4[nH]3)cc2)cc1` (stereo not drawn) [TCMDC-132994] was 65.53%; that for `CC(=O)N1N=C(c2ccc(F)cc2)Sc2c1nc(C1CCCCC1)n2C(C)=O` [TCMDC-125190] was 77.23%.
Regarding `Cc1ccc(-c2cnc3[nH]cc(-c4ccc(C(=O)O)c(C)c4)c3c2)cc1C.O=C(O)C(F)(F)F` [TCMDC-136381], the “% Inhibition” value is recorded as 18.23%.
The same measure, in the same setting: the value for `Fc1cccc(Nc2nc(NCCc3ccc(Cl)cc3)nc(Nc3cccc(F)c3)n2)c1` [TCMDC-135141] was 40.3%; that for `O=C(Nc1ccc(-c2ccccc2)cc1)Nc1cccc(Cn2ncc(N3CCNCC3)c(Cl)c2=O)c1` [TCMDC-141920] was -37.77%.
For `O=C(NC1CCN(c2ccc(F)cc2[N+](=O)[O-])CC1)c1cccs1` [TCMDC-133786], the “% Inhibition” value came out at 14.81%.
Same read-out and setting: the value for `O=c1ccc(CNc2nc(NCCc3ccccc3)nc3cc(Cl)ccc23)c[nH]1` [TCMDC-136510] was 52.65%; that for `Cc1cccc2nc(-c3ccc(-c4cccc(CNCC5CCCO5)c4)s3)[nH]c12.O=C(O)C(F)(F)F` (stereo not drawn) [TCMDC-133094] was 10.18%.
Still for that read-out and setting: the figure for `COc1cccc(NC(=O)NC2CCN(c3ccnc(Nc4cc(OC)c(OC)c(OC)c4)n3)C2)c1` (stereo not drawn) [TCMDC-133627] is -76.2%.
On the same count and under the same terms, the value for `Cc1cc(N[C@@H](Cc2ccccc2)C(=O)NCc2cccc(F)c2)nc(Nc2ccccc2)n1` [TCMDC-134857] was -8.236%.
For the molecule `Cc1ccc(/C=C/C(=O)NC2CCC(CN3CCC(c4c[nH]c5ccccc45)CC3)CC2)cc1C` (stereo not drawn) [TCMDC-139760], the “% Inhibition” value (% Inhibition) turned out to be 36.59%.
On the same count and under the same terms, the figure for `Cc1ccc(C)c(C=CC(=O)NC2CCC(CN3CCC(c4c[nH]c5ccccc45)CC3)CC2)c1` (stereo not drawn) [TCMDC-139904] is 66.94%.
Consider `O=C(c1cc(C(=O)NC2CCCCC2)c(=O)n(C2CCCCC2)c1)c1cc(F)ccc1O` [TCMDC-124525], for which the “% Inhibition” value stood at 20.48%.
Still for that read-out and setting: the value for `COc1cccc(-c2ccc3c(-c4ccc(F)cc4)cnc(N)c3c2)c1` [TCMDC-134514] was 40.73%; that for `O=C(CSc1nc(-c2ccccc2Cl)ns1)Nc1cccc(F)c1` [TCMDC-124549] was 39.34%; that for `Cc1cccc(C)c1OC(=O)C(C)C(O)C1(Sc2ccccc2)CCN(C)CC1` (stereo not drawn) [TCMDC-132104] was 17.64%.
For `Cc1ccc(/C=C/C(=O)NC2CCC(CN3CCC(c4c[nH]c5ccccc45)CC3)CC2)cc1` (stereo not drawn) [TCMDC-139717], the “% Inhibition” value (% Inhibition) is listed as 80.48%.
For the molecule `CCn1cc(CN2CCCC(C(=O)Nc3ccc(-c4nc5ccccc5[nH]4)cc3)C2)cn1` (stereo not drawn) [TCMDC-124674], the “% Inhibition” value is listed as -65.71%.
The same measure, in the same setting: the value for `COc1ccc2ncc(F)c(CCN3CC(O)C(CNCc4ccc5ccccc5c4)C3)c2n1` (stereo not drawn) [TCMDC-136528] was 43.95%; that for `Clc1ccc(OCCC2CCN(CCCCCCCN3CCC(CCOc4ccc(Cl)c(Cl)c4)CC3)CC2)cc1Cl` [TCMDC-138967] was 119.8%.
On the same count and under the same terms, the figure for `CC1CCN(Cc2cccc(C(=O)NCc3ccc(F)c(-c4cccc(CN5CCN[C@@H](C)C5)c4)c3)c2)CC1` [TCMDC-136206] is 100.7%.
On the same count and under the same terms, the value for `CC[C@H]1CN2CC[C@@H]1C[C@H]2[C@H](O)c1cc(N2CCC(O)CC2)nc2ccc(OC)cc12` [TCMDC-141415] was 17.87%; that for `COc1ccc(F)cc1-c1ccc(C(=O)N2CCCN(c3ccc(C#N)cn3)CC2)cc1` [TCMDC-133385] was 2.781%.
As for `COc1cc(OC)c(OC)cc1CN1CCC2(CC1)CN(Cc1ccc(Cl)c(Cl)c1)C(=O)O2` [TCMDC-132175], the “% Inhibition” value is reported as 23.65%.
Still for that read-out and setting: the figure for `Cc1cc(OCC2CCN(c3ncc(C(=O)Nc4ccccc4)cc3Cl)CC2)ccc1F` [TCMDC-134033] is -3.032%.
On the same count and under the same terms, the figure for `Cc1ccc(C)c(NC(=O)Nc2ccc(Nc3nc(C)cc(N4CCOCC4)n3)cc2)c1` [TCMDC-124751] is 3.565%.
The same measure, in the same setting: the figure for `CN(CC(=O)Nc1ccc(F)c(F)c1F)c1ncnc2sc(-c3ccccc3)cc12` [TCMDC-124491] is 23.36%; for `Cc1[nH]c2cc(Cl)ccc2c1C1=CCN(CCN2CCOc3c(Br)cccc3C2=O)CC1` [TCMDC-140966] it is -20.54%.
Consider `O=[N+]([O-])c1ccc(-c2nc3cc(C4=NC5CCCCC5N4)ccc3[nH]2)cc1` (stereo not drawn) [TCMDC-137220], for which the “% Inhibition” value came to 5.239%.
Consider `Cc1ccc(C)c(C=CC(=O)NC2CCC(CN3CCC(c4c[nH]c5ccccc45)CC3)CC2)c1` (stereo not drawn) [TCMDC-139916], for which, where the note is “% Inhibition”, the “% Inhibition” value was -2.713%.
Still for that read-out and setting: the value for `Cc1ccc(/C=C/C(=O)NC2CCC(CN3CCC(c4c[nH]c5ccccc45)CC3)CC2)cc1` (stereo not drawn) [TCMDC-139702] was 110%.
With `COc1ccccc1-c1[nH]c2ccccc2c1CN1CCC(c2c(C)cccc2C)CC1` [TCMDC-141628], the “% Inhibition” value was determined as 83.13%.
On to `Oc1ccc2[nH]cc(C3CCN(CCCNCc4ccc(-c5ccccc5)cc4)CC3)c2c1` [TCMDC-139047], for which the “% Inhibition” value is reported as 101.4%.
The same measure, in the same setting: the figure for `CC(C)N1CCN(C(CN2CCN(CCCOc3ccc4nonc4c3)CC2)c2ccc(F)cc2)CC1` (stereo not drawn) [TCMDC-135500] is 92.96%; for `Oc1ccc(CCNc2nc(NCc3ccccc3-c3cccc(Cl)c3)nc(N3CCNCC3)n2)cc1` [TCMDC-133784] it is -2.358%; for `Oc1ccc(CCNc2nc(NCCOc3cccc4ccccc34)nc(N3CCNCC3)n2)cc1` [TCMDC-134132] it is -65.6%.
The same measure, in the same setting: the figure for `CS(=O)(=O)N1CC2(CCN(CCC(NC(=O)NCc3ccccc3Cl)c3ccc(Cl)c(Cl)c3)CC2)c2ccccc21` (stereo not drawn) [TCMDC-141768] is 10.44%; for `c1cc(CNCCc2ccncc2)cc(-c2csc(-c3nc4ccccc4[nH]3)c2)c1` [TCMDC-132841] it is -33.89%.
On the same count and under the same terms, the value for `Clc1ccc(Sc2cncnc2N2CCOCC2)cc1` [TCMDC-137279] was 19.11%.
